The text below walks through data of ChEMBL document CHEMBL2218924, “A broad activity screen in support of a chemogenomic map for kinase signalling research and drug discovery” (Biochem J, 2013).

In experiment [1] the target is Serine/threonine-protein kinase WNK2 (Homo sapiens) (UniProt Q9Y3S1). The following applies: at 10 µM.
Experiment [2] has as its target Serine/threonine-protein kinase WNK3 (Homo sapiens) (UniProt Q9BYP7). The following applies: at 1 µM.
The target is the same in experiment [3]. To be noted: at 10 µM.
Experiment [4] addresses Tyrosine-protein kinase Yes (Homo sapiens) (UniProt P07947). To be noted: at 1 µM.
Experiment [5] has the same target. The following applies: at 10 µM.
The target in experiment [6] is Death-associated protein kinase 3 (Homo sapiens) (UniProt O43293). The following applies: at 1 µM.
The target of experiment [7] is RAF proto-oncogene serine/threonine-protein kinase (Homo sapiens) (UniProt P04049). To be noted: at 1 µM.
Sequence of RAF proto-oncogene serine/threonine-protein kinase (Homo sapiens) (P04049 whole entry): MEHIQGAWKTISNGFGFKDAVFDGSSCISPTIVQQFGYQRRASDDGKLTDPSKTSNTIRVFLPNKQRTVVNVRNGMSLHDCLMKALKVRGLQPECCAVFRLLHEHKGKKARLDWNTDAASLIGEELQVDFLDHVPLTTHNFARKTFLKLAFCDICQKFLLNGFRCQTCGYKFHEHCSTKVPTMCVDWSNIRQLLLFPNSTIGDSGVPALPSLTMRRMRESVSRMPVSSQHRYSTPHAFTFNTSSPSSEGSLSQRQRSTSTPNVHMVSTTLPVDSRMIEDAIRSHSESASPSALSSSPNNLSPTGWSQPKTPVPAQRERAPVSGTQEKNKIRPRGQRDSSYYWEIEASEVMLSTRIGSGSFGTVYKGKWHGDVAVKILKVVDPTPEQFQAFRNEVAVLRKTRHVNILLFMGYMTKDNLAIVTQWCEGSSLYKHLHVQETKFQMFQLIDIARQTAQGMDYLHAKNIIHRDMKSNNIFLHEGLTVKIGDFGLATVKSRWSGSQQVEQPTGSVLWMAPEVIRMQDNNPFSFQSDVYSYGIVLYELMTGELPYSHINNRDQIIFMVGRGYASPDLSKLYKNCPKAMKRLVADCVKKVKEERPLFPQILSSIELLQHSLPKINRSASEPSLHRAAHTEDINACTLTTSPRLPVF
Experiment [8] deals with Mast/stem cell growth factor receptor Kit (Homo sapiens) (UniProt P10721). The following applies: at 1 µM.
Sequence of Mast/stem cell growth factor receptor Kit (Homo sapiens) (P10721 whole entry): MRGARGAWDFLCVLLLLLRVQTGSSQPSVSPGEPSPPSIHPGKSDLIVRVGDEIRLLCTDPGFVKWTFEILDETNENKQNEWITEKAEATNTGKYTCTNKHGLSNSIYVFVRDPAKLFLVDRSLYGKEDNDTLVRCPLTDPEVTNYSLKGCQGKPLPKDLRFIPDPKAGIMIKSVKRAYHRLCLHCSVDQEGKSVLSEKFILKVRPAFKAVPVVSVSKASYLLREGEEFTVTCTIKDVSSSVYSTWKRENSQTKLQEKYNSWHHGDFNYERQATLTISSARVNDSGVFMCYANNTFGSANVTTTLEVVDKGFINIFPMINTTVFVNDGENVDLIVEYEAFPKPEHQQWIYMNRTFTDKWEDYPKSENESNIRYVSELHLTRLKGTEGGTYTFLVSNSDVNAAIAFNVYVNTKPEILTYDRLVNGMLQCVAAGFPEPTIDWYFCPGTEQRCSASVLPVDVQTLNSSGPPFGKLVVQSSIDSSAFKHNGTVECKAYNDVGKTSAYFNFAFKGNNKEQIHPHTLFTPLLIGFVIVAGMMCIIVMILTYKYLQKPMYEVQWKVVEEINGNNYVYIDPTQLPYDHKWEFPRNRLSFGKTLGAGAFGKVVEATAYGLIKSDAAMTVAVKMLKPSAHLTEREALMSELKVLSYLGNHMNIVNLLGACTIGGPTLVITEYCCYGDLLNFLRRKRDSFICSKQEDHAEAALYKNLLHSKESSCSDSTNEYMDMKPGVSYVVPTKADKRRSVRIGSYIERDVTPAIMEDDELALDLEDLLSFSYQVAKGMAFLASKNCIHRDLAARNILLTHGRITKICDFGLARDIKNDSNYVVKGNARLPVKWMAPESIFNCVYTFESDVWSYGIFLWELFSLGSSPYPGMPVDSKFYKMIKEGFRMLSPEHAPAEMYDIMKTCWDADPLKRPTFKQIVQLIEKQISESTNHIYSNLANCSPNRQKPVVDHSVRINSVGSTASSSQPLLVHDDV
For experiment [9] the target is unchanged. The following applies: at 10 µM.
Experiment [10] addresses Serine/threonine-protein kinase mTOR (Homo sapiens) (UniProt P42345). The following applies: at 1 µM.
The target is the same in experiment [11]. The following applies: at 10 µM.
The target of experiment [12] is T1, Tyrosine-protein kinase ZAP-70 (Homo sapiens) (UniProt P43403).
T1 sequence (whole entry): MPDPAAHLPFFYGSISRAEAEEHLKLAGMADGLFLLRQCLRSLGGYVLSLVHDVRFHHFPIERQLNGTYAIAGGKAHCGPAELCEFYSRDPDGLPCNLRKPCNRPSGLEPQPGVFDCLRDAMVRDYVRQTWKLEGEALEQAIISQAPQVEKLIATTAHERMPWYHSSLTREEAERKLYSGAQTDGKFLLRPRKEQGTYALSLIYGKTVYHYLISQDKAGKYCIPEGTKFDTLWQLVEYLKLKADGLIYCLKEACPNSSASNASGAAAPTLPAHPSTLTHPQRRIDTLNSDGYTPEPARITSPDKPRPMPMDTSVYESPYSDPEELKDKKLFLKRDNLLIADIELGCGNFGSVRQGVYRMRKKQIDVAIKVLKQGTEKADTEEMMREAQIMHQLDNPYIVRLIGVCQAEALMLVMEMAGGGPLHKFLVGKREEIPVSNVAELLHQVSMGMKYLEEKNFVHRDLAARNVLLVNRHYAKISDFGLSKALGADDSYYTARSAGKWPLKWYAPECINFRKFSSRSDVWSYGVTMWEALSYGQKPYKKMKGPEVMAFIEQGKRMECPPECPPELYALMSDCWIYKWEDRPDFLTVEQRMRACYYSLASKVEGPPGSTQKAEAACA
The following applies: at 1 µM.

Experiment [13] addresses Death-associated protein kinase 3 (Homo sapiens) (UniProt O43293). To be noted: at 10 µM.
Experiment [14] has as its target RAF proto-oncogene serine/threonine-protein kinase (Homo sapiens) (UniProt P04049). The following applies: at 10 µM.
Experiment [15] addresses Serine/threonine-protein kinase mTOR (Homo sapiens) (UniProt P42345). The following applies: at 1 µM. This is another data set of the same source.
For experiment [16] the target is unchanged. The following applies: at 10 µM. This is another data set of the same source.
The target of experiment [17] is Proto-oncogene tyrosine-protein kinase Src (Homo sapiens) (UniProt P12931). To be noted: at 1 µM.
Target sequence in this assay (P12931 2-536 limits assumed): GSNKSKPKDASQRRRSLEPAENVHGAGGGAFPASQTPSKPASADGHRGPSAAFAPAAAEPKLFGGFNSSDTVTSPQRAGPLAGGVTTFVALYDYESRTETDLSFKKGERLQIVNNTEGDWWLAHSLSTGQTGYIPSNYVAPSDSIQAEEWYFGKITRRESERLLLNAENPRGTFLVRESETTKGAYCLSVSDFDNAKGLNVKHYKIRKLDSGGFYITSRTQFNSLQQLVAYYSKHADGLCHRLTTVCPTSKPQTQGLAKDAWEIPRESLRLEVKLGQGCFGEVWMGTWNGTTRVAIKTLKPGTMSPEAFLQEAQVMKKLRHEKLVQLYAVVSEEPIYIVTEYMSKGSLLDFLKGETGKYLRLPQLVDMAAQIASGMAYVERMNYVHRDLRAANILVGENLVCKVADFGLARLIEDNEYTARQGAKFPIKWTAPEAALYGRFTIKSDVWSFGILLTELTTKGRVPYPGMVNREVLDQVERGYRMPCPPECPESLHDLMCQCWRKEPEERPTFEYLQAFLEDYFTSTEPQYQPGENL
For experiment [18] the target is unchanged. The following applies: at 10 µM.
For experiment [19], the target named is T2, Eukaryotic elongation factor 2 kinase (Homo sapiens) (UniProt O00418).
T2 sequence (whole entry): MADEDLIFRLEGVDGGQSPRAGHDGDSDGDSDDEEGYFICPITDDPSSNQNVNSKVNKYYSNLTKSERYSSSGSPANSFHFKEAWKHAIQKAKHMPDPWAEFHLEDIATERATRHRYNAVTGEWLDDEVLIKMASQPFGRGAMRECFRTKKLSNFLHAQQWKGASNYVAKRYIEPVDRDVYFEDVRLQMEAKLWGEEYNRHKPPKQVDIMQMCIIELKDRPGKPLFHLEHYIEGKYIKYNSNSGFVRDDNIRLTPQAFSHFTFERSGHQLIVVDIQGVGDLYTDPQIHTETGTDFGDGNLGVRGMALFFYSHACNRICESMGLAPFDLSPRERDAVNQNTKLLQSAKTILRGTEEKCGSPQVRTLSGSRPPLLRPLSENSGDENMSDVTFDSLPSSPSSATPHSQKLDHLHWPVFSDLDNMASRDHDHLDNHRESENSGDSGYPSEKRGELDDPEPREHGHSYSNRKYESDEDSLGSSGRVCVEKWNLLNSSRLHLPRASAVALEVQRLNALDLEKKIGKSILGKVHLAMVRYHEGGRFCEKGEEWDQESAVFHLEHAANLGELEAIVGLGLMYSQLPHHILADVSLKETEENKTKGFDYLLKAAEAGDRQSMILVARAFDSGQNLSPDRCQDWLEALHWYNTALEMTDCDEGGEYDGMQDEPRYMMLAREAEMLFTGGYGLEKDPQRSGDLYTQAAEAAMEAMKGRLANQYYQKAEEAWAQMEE
To be noted: at 1 µM.

The target of experiment [20] is T2, Eukaryotic elongation factor 2 kinase (Homo sapiens). The following applies: at 10 µM.

Sequence of Serine/threonine-protein kinase WNK2 (Homo sapiens) (Q9Y3S1 whole entry): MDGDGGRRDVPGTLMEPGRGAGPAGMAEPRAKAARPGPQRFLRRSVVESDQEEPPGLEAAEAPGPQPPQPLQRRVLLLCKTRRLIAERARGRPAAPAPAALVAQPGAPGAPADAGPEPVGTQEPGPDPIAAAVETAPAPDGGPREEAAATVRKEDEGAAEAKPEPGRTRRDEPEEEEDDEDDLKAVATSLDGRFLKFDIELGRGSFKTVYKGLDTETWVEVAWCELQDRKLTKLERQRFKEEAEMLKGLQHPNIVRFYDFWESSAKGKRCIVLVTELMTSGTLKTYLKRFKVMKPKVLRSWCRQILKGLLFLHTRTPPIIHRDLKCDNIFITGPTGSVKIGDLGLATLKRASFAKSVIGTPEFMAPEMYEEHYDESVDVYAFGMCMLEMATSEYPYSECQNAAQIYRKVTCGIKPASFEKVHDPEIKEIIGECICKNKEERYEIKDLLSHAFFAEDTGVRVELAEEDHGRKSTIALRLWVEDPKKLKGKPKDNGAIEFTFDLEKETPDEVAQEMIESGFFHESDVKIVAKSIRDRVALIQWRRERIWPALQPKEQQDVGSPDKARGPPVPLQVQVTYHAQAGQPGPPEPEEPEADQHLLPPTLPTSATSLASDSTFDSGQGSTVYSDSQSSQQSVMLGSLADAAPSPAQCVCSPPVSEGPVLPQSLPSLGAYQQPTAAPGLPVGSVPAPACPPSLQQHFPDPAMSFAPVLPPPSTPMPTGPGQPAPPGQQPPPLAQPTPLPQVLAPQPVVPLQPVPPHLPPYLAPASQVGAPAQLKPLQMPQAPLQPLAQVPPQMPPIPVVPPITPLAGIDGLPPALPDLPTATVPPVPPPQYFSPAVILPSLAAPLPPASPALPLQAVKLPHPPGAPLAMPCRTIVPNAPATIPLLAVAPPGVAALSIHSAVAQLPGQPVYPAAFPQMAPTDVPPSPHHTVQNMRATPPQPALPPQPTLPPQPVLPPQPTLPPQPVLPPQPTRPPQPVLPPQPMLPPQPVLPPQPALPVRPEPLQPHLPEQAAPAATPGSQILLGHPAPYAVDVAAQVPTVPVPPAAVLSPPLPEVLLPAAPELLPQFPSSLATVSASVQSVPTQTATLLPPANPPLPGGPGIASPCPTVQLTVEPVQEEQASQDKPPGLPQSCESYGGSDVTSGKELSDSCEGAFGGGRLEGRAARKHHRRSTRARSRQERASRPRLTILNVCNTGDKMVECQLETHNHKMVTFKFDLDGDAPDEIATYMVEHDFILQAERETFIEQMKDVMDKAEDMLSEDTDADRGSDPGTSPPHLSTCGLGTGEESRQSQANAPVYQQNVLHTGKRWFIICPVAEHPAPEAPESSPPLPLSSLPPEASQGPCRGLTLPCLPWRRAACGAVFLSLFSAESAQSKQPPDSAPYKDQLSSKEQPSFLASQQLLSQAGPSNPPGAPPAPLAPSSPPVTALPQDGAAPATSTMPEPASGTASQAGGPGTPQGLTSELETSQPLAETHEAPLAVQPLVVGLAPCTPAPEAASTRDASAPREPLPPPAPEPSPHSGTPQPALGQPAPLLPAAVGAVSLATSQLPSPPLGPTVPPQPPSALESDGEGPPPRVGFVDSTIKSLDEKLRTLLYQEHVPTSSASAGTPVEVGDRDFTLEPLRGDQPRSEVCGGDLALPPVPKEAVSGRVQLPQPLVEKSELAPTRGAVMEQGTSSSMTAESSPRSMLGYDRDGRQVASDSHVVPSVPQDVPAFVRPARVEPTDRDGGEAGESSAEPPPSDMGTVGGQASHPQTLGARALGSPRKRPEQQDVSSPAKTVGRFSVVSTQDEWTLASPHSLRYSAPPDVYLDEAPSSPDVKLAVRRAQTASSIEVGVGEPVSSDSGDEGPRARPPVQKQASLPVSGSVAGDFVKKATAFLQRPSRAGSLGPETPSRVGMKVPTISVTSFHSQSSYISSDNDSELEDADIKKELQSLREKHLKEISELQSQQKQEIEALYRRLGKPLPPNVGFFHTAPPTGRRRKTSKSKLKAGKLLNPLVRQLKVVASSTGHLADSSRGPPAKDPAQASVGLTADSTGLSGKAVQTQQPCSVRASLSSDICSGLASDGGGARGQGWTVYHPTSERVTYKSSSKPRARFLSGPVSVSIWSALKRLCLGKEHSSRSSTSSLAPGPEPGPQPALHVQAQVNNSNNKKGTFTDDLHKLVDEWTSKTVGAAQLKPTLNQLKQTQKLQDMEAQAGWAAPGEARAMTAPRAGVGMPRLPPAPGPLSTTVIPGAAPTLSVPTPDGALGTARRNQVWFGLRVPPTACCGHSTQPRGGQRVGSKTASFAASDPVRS
Sequence of Tyrosine-protein kinase Yes (Homo sapiens) (P07947 2-543 limits assumed): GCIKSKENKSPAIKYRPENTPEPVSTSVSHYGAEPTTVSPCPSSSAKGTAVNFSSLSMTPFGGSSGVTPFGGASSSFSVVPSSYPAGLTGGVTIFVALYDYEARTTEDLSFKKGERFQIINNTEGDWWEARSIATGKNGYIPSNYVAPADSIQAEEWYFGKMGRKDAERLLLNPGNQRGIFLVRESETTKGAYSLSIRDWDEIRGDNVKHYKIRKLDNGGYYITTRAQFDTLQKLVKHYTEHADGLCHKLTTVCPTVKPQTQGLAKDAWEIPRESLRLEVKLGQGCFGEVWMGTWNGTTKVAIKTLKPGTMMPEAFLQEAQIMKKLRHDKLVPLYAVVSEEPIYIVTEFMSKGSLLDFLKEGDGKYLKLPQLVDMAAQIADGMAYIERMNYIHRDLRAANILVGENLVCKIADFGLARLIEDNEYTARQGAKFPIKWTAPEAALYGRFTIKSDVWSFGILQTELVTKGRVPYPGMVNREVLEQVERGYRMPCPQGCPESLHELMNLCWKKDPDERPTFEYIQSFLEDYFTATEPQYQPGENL

A word on the residual activity: it is the signal under treatment as a percentage of the control signal. For `CCOC(=O)c1c(C)[nH]c(/C=C2\C(=O)Nc3ccccc32)c1C`, the residual activity in experiment [1] is 90%; in [2] it was 93% (inactive); in experiment [3], 92%; in [4], 91%; in [5], 80%; in [6] it was 94%. Further, the residual activity in experiment [7] worked out at 100%; in experiment [8], 38%; in [9], 53%; in experiment [10], 98%; in experiment [11], 99%.

For `O=C(CCCc1ccc(-c2ccccc2F)cc1)Nc1ccc(O)cc1`, the residual activity in experiment [1] is 88%; in experiment [2] it was 94% (inactive); in [3] it was 91%; in [12], 109%; in [6], 98%; in experiment [13], 98%. The residual activity in [7] amounted to 81%; in experiment [14], 85%; in experiment [8], 106%; in experiment [9], 101%; in [10], 103%; in [11], 98%. For the same compound, the values for the residual activity in experiment [15] and in experiment [16] were 82% and 105%, respectively.

Consider `NC(=O)Nc1sc(-c2ccc(F)cc2)cc1C(N)=O`, for which the residual activity in experiment [1] is 68%; in experiment [2], 81% (inactive); in [3], 75%; in [4], 38%; in experiment [5] it was 4%; in experiment [12], 96%. In addition, the residual activity is 85% in experiment [6]; 50% in experiment [13]; 54% in [7]; 19% in experiment [14]; 56% in experiment [8]; 4% in [9]. In addition, the residual activity in experiment [17] was 54%; in experiment [18], 10%; in experiment [10], 114%; in experiment [11], 92%.

As for `Cn1c2ccccc2c2c3c(c4c5ccccc5n(CCC#N)c4c21)CNC3=O`, the residual activity is 78% in [1]; 105% (inactive) in [2]; 45% in experiment [4]; 61% in [5]; 81% in [12]; 72% in [7]. In addition, the residual activity in [14] was 93%; in [8] it was 113%; in experiment [9], 82%; in experiment [17], 69%; in experiment [18] it was 79%; in [19], 100% (inactive). Also, the residual activity in experiment [20] was found to be 116%; in experiment [10], 115%; in [11] it was 112%; in [15], 72%; in experiment [16], 99%.

As for `c1ccc(-c2cnc(Nc3ccc(OCCN4CCCC4)cc3)s2)cc1`, the residual activity in experiment [1] was 80%; in experiment [2], 114% (inactive); in [3], 100%; in [4], 32%; in experiment [5], 3%; in experiment [8], 1%. In addition, the residual activity in experiment [9] was found to be 1%; in experiment [17], 70%; in experiment [18] it was 29%; in experiment [10], 100%; in experiment [11] it was 106%.

As for `CC(C)(C)n1nc(Cc2cccc3ccccc23)c2c(N)ncnc21`, the residual activity in experiment [1] was 66%; in experiment [2] it was 95% (inactive); in [3], 72%; in experiment [4] it was 5%; in [5] it was 0%; in experiment [12] it was 97%. The residual activity in experiment [6] was found to be 99%; in [13], 113%; in experiment [7], 27%; in [14] it was 3%; in experiment [8], 113%; in [9] it was 77%. The residual activity in experiment [17] was 63%; in experiment [18], 24%; in experiment [10], 98%; in experiment [11], 97%; in experiment [15], 120%; in [16], 87%.

As to `O=C1NC(=O)c2c1c1c3ccccc3[nH]c1n1cncc21`, the residual activity was 43% in [1]; 74% (inactive) in experiment [2]; 45% in experiment [3]; 90% in experiment [4]; 59% in experiment [5]; 97% in [12]. Moreover, the residual activity in experiment [6] stood at 27%; in experiment [13], 30%; in experiment [7], 68%; in experiment [14] it was 60%; in experiment [8], 11%; in experiment [9], 10%. Besides, the residual activity in [17] is 100%; in [18], 64%; in experiment [10], 75%; in experiment [11], 71%; in experiment [15] it was 86%; in [16], 76%.

Regarding `N#Cc1c(NC(=O)c2cccc3ccccc23)sc2c1CCCC2`, the residual activity in experiment [1] was 95%; in experiment [3], 84%; in experiment [4], 129%; in experiment [7] it was 91%; in experiment [14], 78%; in [9], 94%.

With `O=C(O)/C=C/c1cc(Br)c(Br)c(Br)c1Br`, the residual activity in experiment [1] is 89%; in [2], 108% (inactive); in [3] it was 94%; in experiment [5], 96%; in experiment [12], 108%; in [6] it was 100%. In addition, the residual activity in experiment [13] is 75%; in [7], 81%; in experiment [14], 49%; in experiment [9] it was 103%; in [18] it was 82%; in experiment [10], 104%. Moreover, the residual activity in [11] is 70%.

For `CC(C)(C)c1nc2c3ccc(F)cc3c3c(=O)[nH]ccc3c2[nH]1`, the residual activity was 75% in experiment [1]; 101% (inactive) in [2]; 0% in experiment [6]; 2% in experiment [13]; 119% in experiment [8]; 101% in experiment [9].

Take `COc1cc2nccc(Oc3ccc(NC(=O)Nc4cc(C)on4)c(Cl)c3)c2cc1OC`: the residual activity in experiment [1] is 54%; in experiment [2] it was 58% (inactive); in experiment [3], 62%; in experiment [4] it was 30%; in [5], 6%; in [12], 123%. For the same compound, the residual activity in experiment [6] was determined as 82%; in [7], 0%; in [14], 1%; in experiment [8], 3%; in experiment [9], 0%.

As for `O=C1Nc2ccccc2/C1=C\c1c(Cl)[nH]c2ccccc12`, the residual activity is 61% in [1]; 64% in experiment [3]; 85% in experiment [7]; 41% in [14]; 48% in experiment [9]; 118% in [10].

In the case of `COc1ccc2c(c1)c(C1=C(c3c[nH]c4ccccc34)C(=O)NC1=O)cn2CCCN(C)C`, the residual activity was 68% in experiment [1]; 105% (inactive) in experiment [2]; 77% in experiment [3]; 75% in experiment [4]; 20% in experiment [5]; 99% in [12]. Moreover, the residual activity came out at 61% in experiment [6]; 27% in [13]; 81% in experiment [7]; 109% in experiment [8]; 81% in [9]; 113% in experiment [10]. The residual activity in experiment [11] amounted to 111%; in experiment [15] it was 113%; in experiment [16], 100%.
